Source: PubChem BioAssay (Tox21)
Values joined by “and” are separate entries in the source; they are usually repeats but may differ in a detail not shown here. Equal values may be shown once. Records with an inconclusive call do not appear. Active and inactive are the calls of the source. Unless noted, calls come from the whole dose curve; as a rule, active = well fitted curve in the direction sought with a large enough effect in the repeat runs; inconclusive = weak or mixed curves; inactive = no such curve, though single readings can be large; an effect the other way counts as inactive or inconclusive.

Columns and labels:
[1] = biological target: Estrogen receptor beta (Homo sapiens) (UniProt Q92731); test: qHTS assay to identify small molecule agonists of the estrogen receptor beta (ER-beta) signaling pathway (AID 1259377; active = well fitted activation curve with a large enough effect in the signal ratio in the repeat runs, not every such curve was filed as active; the % refers to the signal ratio)
Sequence of Estrogen receptor beta (Homo sapiens) (Q92731 whole entry, looked up): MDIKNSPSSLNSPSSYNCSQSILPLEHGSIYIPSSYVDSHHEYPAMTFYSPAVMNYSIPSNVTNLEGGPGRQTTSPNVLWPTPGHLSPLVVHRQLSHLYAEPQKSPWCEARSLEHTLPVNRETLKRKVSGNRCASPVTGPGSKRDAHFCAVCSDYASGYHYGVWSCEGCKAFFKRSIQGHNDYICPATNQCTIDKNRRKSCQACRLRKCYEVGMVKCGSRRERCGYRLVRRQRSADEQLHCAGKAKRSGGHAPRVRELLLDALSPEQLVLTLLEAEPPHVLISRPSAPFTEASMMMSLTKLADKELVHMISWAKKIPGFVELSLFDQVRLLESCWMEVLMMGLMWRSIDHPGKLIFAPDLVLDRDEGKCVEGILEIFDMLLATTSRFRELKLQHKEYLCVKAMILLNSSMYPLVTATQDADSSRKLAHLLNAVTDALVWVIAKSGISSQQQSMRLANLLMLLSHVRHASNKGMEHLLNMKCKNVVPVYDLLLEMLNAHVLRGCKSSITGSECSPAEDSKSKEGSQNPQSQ
How it was run: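 Ratiometric beta-lactamase FRET read-out came after 2 h substrate loading at room temperature. It followed 16 h compound treatment at 37C of GripTite HEK293T cells carrying a UAS-bla reporter, plated in 2% charcoal-stripped FBS medium.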

[2] = biological target: Estrogen receptor beta (Homo sapiens) (UniProt Q92731); test: qHTS assay to identify small molecule antagonists of the estrogen receptor beta (ER-beta) signaling pathway (AID 1259378; active = well fitted inhibition curve with a large enough effect in the signal ratio in the repeat runs, not every such curve was filed as active; the % refers to the signal ratio; note: potency is the fitted concentration of half-maximal effect)
How it was run: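 Antagonist mode: compounds added to beta-lactamase reporter HEK293T ER-beta-UAS cells stimulated with E2 (1nM final), 16 hr at 37C. LiveBLAzer B/G FRET substrate, 2 hours room temperature, fluorescence read-out.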

[3] = qHTS assay to identify small molecule agonists of the androgen receptor (AR) signaling pathway in the presence of an antagonist - cell viability counter screen (AID 1259379);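 note: MDA-kb2 human breast cancer cells carrying an MMTV luciferase reporter; series mostly up to about 92 µM; nearly all actives have a fitted effect of over 25% in size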
How it was run: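 Fluorescence from CellTiter-Fluor, added after 15 hr and read 1 hr later, gave cell viability. Cells were MDA-kb2 exposed to compounds (15 concentrations) in the presence of 3.0uM nilutamide at 37C, 0% CO2.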

[4] = qHTS assay to identify small molecule antagonists of the estrogen receptor beta (ER-beta) signaling pathway - cell viability counter screen (AID 1259382);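 note: HEK293T cells carrying ER-beta-UAS-bla reporter stimulated with estradiol; series mostly up to about 92 µM; nearly all actives have a fitted effect of over 55% in size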
How it was run: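 Following a 6 hr plating period, HEK293T cells carrying a UAS-driven beta-lactamase reporter under ER-beta control received compounds and 1nM E2 (final). After 16 hr at 37C and 2 hr substrate loading, CellTiter-Glo luminescence indicated viability.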

[5] = biological target: Estrogen receptor (Homo sapiens) (UniProt P03372); test: qHTS assay to identify small molecule agonists of the estrogen receptor alpha (ER-alpha) signaling pathway in the presence of an antagonist (AID 1259383; calls by dose curve; note: nearly all actives have a fitted effect of over 15% in size; note: potency is the fitted concentration of half-maximal effect; for activation: top concentration of the series differs between compounds)
Sequence of Estrogen receptor (Homo sapiens) (P03372 whole entry, looked up): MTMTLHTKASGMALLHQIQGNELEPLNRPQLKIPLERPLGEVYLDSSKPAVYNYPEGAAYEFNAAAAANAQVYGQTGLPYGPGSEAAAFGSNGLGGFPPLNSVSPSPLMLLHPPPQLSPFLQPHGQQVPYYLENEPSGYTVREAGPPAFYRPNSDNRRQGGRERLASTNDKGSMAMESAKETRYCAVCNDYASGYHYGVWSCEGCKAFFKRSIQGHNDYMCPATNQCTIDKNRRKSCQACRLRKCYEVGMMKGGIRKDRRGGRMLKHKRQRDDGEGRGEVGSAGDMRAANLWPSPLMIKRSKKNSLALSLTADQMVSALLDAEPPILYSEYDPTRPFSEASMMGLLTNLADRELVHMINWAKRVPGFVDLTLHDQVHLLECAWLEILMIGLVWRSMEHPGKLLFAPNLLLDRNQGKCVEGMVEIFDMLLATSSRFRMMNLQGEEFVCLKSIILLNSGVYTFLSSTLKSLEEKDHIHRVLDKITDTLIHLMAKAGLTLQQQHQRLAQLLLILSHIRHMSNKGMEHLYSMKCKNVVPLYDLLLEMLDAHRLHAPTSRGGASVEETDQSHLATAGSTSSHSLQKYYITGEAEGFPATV
How it was run: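 Cells are hormone-deprived for 5 days (charcoal-stripped FBS, no phenol red), plated for 24hr, spiked with 10.0nM ICI-182,780, then dosed at 15 concentrations. After 22hr at 37C, ONE-Glo luminescence reports ERE-luciferase activity.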

[6] = qHTS assay to identify small molecule agonists of the estrogen receptor alpha (ER-alpha) signaling pathway in the presence of an antagonist - cell viability counter screen (AID 1259386);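 note: series mostly up to about 92 µM; cells exposed to compounds for 22 h at 37 °C before the viability read; nearly all actives have a fitted effect of over 30% in size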
How it was run: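 Cells are starved of estrogens for 5 days in charcoal-stripped serum, seeded for 24hr and co-treated with ICI-182,780 (10.0nM final) and test compounds. After 22hr at 37C, viability is read as CellTiter-Fluor fluorescence.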

[7] = qHTS assay to identify small molecule antagonists of the progesterone receptor (PR) signaling pathway - cell viability counter screen (AID 1346798); note: nearly all actives have a fitted effect of over 50% in size; note: potency is the fitted concentration of half-maximal effect
How it was run: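 Cytotoxicity read as CellTiter-Glo luminescence (30 min, room temperature) in the same wells as the beta-lactamase readout. HEK293T PR-UAS-bla cells in charcoal-stripped 2% FBS received compound and R5020, then 16 h at 37C, 5% CO2.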

[8] = qHTS assay to identify small molecule antagonists of the TGF-beta/Smad signaling pathway - cell viability counter screen (AID 1346824); note: nearly all actives have a fitted effect of over 50% in size
How it was run: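 Cytotoxicity counter-screen run in the same wells as the beta-lactamase Smad reporter read: CellTiter-Glo luminescence after 30 min at room temperature. HEK 293T SBE-bla cells had 5 hr compound exposure at 37 C with TGF-beta1 (0.25 ng/mL stock).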

[9] = qHTS assay to identify small molecule agonists of the TGF-beta/Smad signaling pathway (AID 1346859; active = well fitted activation curve with a large enough effect in the signal ratio in the repeat runs, not every such curve was filed as active; the % refers to the signal ratio; note: series mostly up to about 77 µM)
How it was run: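 Fluorescence (ex 405 nm; em 460 and 530 nm) was read 2 h after LiveBLAzer FRET substrate at RT. The preceding compound treatment of overnight-plated SBE-bla HEK293T cells lasted 5 h at 37 C.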

[10] = biological target: Thyrotropin-releasing hormone receptor (Homo sapiens) (UniProt P34981); test: qHTS assay to identify small molecule antagonists of the thyrotropin-releasing hormone receptor (TRHR) signaling pathway (AID 1346877; active = well fitted inhibition curve with a large enough effect in the repeat runs, not every such curve was filed as active; note: series mostly up to about 51 µM)
Sequence of Thyrotropin-releasing hormone receptor (Homo sapiens) (P34981 whole entry, looked up): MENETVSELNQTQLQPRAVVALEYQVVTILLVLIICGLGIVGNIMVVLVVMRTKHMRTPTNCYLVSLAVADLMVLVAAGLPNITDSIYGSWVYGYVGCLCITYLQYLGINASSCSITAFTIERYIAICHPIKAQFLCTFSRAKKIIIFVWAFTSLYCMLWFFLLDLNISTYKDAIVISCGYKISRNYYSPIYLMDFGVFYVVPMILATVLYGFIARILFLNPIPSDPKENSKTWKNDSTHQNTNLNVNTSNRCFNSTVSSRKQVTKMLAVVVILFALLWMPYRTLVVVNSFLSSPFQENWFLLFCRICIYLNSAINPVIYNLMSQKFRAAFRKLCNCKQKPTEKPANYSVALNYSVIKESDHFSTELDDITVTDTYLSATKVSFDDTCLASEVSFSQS
How it was run: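 Cells (TRHR-HEK293) are plated and kept 18 h at 37 °C/5% CO2. A calcium-sensitive dye is added for 2 h, compound follows for 5 min at room temperature, and TRH is then given at 1 nM final.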

[11] = biological target: Thyrotropin-releasing hormone receptor (Homo sapiens) (UniProt P34981); test: qHTS assay to identify small molecule agonists of the thyrotropin-releasing hormone receptor (TRHR) signaling pathway (AID 1346891; calls by dose curve; note: series mostly up to about 58 µM)
How it was run: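 Agonist-mode intracellular calcium readout: kinetic fluorescence over 3 min at 1 s intervals after compound addition to TRHR-HEK293 cells (18 h seeded, 2 h dye-loaded at 37 C). Fifteen concentrations, triplicates.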

[12] = Human pregnane X receptor (PXR) small molecule agonists, qHTS cell viability counter screen (AID 1346977); note: nearly all actives have a fitted effect of over 50% in size; note: potency is the fitted concentration of half-maximal effect
How it was run: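 Same-well viability read: CellTiter-Fluor added after 23 hr compound exposure, fluorescence measured 1 hr later. Cells were PXR-Luc HepG2 seeded at 2,000/well in 5% charcoal-stripped FBS medium, rested 5 hr before dosing at 37 C.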

[13] = qHTS assay to identify small molecule agonists or antagonists of the thyroid stimulating hormone receptor (TSHR) signaling pathway - wild type cell line counter screen (AID 1259384; calls by dose curve)
How it was run: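 Counter screen in untransfected Hek293: compounds (15-point titration, triplicate) plus phosphodiesterase inhibitor Ro20-1724 added after 18 h plating; 30 min RT. Intracellular cAMP via competitive d2/cryptate immunoassay, 1 h incubation.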

[14] = biological target: Thyrotropin receptor (Homo sapiens) (UniProt P16473); test: qHTS assay to identify small molecule antagonists of the thyroid stimulating hormone receptor (TSHR) signaling pathway (AID 1259385; calls by dose curve; note: nearly all actives have a fitted effect of over 20% in size; note: potency is the fitted concentration of half-maximal effect)
Sequence of Thyrotropin receptor (Homo sapiens) (P16473 whole entry, looked up): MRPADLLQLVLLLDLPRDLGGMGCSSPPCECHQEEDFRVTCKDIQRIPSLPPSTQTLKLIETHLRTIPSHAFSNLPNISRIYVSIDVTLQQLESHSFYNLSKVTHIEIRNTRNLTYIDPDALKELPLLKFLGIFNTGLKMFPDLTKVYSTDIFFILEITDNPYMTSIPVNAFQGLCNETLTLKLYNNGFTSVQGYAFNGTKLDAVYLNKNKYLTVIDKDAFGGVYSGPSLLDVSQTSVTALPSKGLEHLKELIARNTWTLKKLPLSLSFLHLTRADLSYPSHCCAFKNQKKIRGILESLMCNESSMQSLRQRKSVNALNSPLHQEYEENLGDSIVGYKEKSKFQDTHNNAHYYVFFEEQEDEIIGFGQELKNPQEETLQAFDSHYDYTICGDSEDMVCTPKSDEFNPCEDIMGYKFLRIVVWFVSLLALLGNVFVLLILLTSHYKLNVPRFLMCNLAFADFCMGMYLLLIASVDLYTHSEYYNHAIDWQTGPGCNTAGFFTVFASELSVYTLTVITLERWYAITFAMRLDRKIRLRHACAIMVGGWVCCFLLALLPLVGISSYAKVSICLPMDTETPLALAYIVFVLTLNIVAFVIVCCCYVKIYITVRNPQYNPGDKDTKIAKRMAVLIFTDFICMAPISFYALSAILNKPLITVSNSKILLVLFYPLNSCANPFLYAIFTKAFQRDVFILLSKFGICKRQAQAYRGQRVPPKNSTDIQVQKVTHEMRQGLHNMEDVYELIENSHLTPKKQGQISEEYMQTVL
How it was run: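 Antagonist mode: compound-treated TSHR-expressing HEK293 cells were stimulated with 1.5 ng/mL TSH (final) in presence of Ro20-1724 for 30 min at RT. HTRF cAMP detection after 1 h; each compound tested at 15 concentrations, triplicate.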

[15] = biological target: Progesterone receptor (Homo sapiens) (UniProt P06401); test: qHTS assay to identify small molecule agonists of the progesterone receptor (PR) signaling pathway (AID 1346784; calls by dose curve; note: nearly all actives have a fitted effect of over 30% in size)
Sequence of Progesterone receptor (Homo sapiens) (P06401 whole entry, looked up): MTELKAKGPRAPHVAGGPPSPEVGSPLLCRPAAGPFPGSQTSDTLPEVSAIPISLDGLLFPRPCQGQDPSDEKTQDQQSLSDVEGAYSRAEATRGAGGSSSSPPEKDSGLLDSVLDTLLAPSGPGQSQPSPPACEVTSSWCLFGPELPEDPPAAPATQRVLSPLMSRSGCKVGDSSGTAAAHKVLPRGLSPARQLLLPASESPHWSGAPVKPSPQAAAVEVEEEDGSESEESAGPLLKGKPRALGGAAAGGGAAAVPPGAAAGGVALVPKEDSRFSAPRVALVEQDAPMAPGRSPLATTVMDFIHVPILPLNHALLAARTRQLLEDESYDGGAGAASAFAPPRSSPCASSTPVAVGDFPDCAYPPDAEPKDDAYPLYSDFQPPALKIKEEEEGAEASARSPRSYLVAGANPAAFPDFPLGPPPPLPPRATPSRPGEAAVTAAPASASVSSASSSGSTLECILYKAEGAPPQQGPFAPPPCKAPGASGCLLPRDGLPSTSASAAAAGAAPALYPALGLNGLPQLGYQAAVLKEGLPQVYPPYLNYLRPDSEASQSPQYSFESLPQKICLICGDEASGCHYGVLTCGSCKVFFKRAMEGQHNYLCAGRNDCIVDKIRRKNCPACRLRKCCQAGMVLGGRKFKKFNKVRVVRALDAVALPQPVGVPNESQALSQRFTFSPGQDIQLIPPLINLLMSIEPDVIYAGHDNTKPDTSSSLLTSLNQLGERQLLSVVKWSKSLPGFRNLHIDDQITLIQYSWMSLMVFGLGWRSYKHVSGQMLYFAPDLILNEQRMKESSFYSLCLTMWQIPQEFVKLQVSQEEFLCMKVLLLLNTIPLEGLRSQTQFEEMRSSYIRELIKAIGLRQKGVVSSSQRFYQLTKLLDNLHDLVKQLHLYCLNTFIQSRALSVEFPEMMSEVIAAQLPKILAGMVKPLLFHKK
How it was run: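 Agonist qHTS: compounds pinned onto 3,000 PR-UAS-bla HEK 293T cells per well in charcoal-stripped serum medium, 16hr at 37C, then beta-lactamase activity measured by LiveBLAzer FRET fluorescence after 2 hours at room temperature.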

[16] = biological target: Progesterone receptor (Homo sapiens) (UniProt P06401); test: qHTS assay to identify small molecule antagonists of the progesterone receptor (PR) signaling pathway (AID 1346795; active = well fitted inhibition curve with a large enough effect in the signal ratio in the repeat runs, not every such curve was filed as active; the % refers to the signal ratio; note: potency is the fitted concentration of half-maximal effect)
How it was run: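 Antagonist mode with agonist R5020 at 1 nM final and 16 hr incubation at 37C. Reporter was beta-lactamase driven by UAS in HEK293T (PR-UAS-bla), 2% charcoal-stripped serum; signal from LiveBLAzer FRET substrate, 2 hr at room temperature.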

[17] = qHTS assay to identify small molecule agonists of the progesterone receptor (PR) signaling pathway - cell viability counter screen (AID 1346799; calls by dose curve; note: nearly all actives have a fitted effect of over 45% in size)
How it was run: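 Cytotoxicity measured by CellTiter-Glo luminescence (30 min, RT) in the same wells as the PR beta-lactamase agonist read. Those HEK293T cells had 16 h compound treatment at 37 C in 2% charcoal-stripped FBS medium.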

[18] = qHTS assay to identify small molecule agonists of the TGF-beta/Smad signaling pathway - cell viability counter screen (AID 1346829); note: top concentration of the series differs between compounds; nearly all actives have a fitted effect of over 45% in size
How it was run: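 Here the cytotoxicity of library compounds is measured in SBE-bla HEK 293T cells treated for 5 hr, using CellTiter-Glo added to wells already read for the beta-lactamase reporter.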

[19] = qHTS assay to identify small molecule agonists of the estrogen receptor beta (ER-beta) signaling pathway - cell viability counter screen (AID 1259380); note: nearly all actives have a fitted effect of over 30% in size; note: potency is the fitted concentration of half-maximal effect
How it was run: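 Same-well viability counter screen. Cells: ER-beta-UAS-bla HEK293T, plated 6 hr before compound, in 2% charcoal-stripped FBS. Compound exposure 16 hr, 37C; viability by CellTiter-Glo luminescence after 30 min at room temperature.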

[20] = biological target: Androgen receptor (Homo sapiens) (UniProt P10275); test: qHTS assay to identify small molecule agonists of the androgen receptor (AR) signaling pathway in the presence of an antagonist (AID 1259381; calls by dose curve; note: nearly all actives have a fitted effect of over 15% in size)
Sequence of Androgen receptor (Homo sapiens) (P10275 whole entry, looked up): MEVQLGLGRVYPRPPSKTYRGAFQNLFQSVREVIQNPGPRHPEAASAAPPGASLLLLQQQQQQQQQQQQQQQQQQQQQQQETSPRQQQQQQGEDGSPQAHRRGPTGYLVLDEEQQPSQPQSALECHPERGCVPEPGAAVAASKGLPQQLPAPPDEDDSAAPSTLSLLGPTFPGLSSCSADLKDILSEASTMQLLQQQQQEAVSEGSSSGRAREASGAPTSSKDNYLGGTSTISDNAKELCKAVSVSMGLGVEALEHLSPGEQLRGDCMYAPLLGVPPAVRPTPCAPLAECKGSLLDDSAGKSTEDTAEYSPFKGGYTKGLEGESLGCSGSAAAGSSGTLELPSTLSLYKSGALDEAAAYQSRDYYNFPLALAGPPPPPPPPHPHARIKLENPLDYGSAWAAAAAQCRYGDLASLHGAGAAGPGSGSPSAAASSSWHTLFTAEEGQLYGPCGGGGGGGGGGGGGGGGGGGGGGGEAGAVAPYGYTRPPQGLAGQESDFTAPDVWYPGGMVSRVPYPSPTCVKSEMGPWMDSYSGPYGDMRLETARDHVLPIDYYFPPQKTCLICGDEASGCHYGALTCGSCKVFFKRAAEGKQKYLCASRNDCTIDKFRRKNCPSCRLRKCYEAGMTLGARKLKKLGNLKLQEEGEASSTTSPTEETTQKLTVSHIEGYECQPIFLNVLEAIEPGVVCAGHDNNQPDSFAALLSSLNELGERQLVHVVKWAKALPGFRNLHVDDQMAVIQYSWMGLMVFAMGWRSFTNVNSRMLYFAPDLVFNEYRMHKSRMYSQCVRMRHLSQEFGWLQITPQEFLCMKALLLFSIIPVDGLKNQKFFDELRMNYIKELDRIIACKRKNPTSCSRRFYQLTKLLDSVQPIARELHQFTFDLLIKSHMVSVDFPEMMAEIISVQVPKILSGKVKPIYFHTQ
How it was run: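 Cells are MDA-kb2 (human breast carcinoma, MMTV-luc, AR/GR responsive). Nilutamide is present at 3.0uM final throughout; compounds are added at 15 concentrations and incubated 16hr at 37C before ONE-Glo luminescence detection.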

Measured: Potency

COc1ccc(OC)c(C=O)c1
not listed: [13] | [14] | [15] | [16] | [17] | [18] | [19] | [20]
inactive: all other assays above

CCCCCCCCCCCCCN1CC(C)OC(C)C1 (stereo unspecified)
not listed: [19] | [20]
inactive: all other assays above

ClC1=C(Cl)[C@]2(Cl)[C@@H]3[C@@H](Cl)[C@H](Cl)C[C@@H]3[C@@]1(Cl)C2(Cl)Cl
not listed: [7] | [13] | [14] | [19] | [20]
inactive: all other assays above

CC(C)[C@H](C(=O)OC(C#N)c1cccc(Oc2ccccc2)c1)c1ccc(OC(F)F)cc1 (stereo partly specified)
not listed: [5] | [7] | [14] | [16] | [17] | [20]
inactive: all other assays above

CC(Cc1ccc(C(C)(C)C)cc1)CN1C[C@@H](C)O[C@@H](C)C1 (stereo partly specified)
not listed: [5] | [7] | [10] | [11] | [14] | [15] | [17] | [20]
inactive: all other assays above

Oc1cc(Cl)c(Cl)c(Cl)c1
active: [2] 14.6 µM | [16] 13 µM | [12] 51.7 µM
inactive: [1] | [20] | [5] | [13] | [14] | [8] | [9] | [10] | [11]

Clc1ccc(C(Cl)(Cl)Cl)c(Cl)c1
active: [7] 48.9 µM
not listed: [4] | [5] | [14] | [15] | [17] | [19] | [20]
inactive: all other assays above

c1ccc2c(c1)OCC(C1=NCCN1)O2 (stereo unspecified)
active: [2] 11.9 µM | [16] 21.1 µM | [12] 26.6 µM
not listed: [19] | [20]
inactive: all other assays above

c1ccc2c(c1)[nH]c1cnccc12
active: [16] 27.3 µM
not listed: [19] | [20]
inactive: all other assays above

ClC(Cl)=C(Cl)Cl
not listed: [5] | [19] | [20]
inactive: all other assays above

OC(c1ccc(Cl)cc1)(c1ccc(Cl)cc1)C(Cl)(Cl)Cl
active: [14] 68.6 µM
not listed: [3] | [7] | [10] | [11] | [16] | [20]
inactive: all other assays above

c1ccc(Nc2ccc3ccccc3c2)cc1
active: [2] 54.2 µM and 48.6 µM | [19] 68.2 µM | [5] 8.63 µM | [16] 17.2 µM
not listed: [4] | [14] | [20]
inactive: all other assays above

CC(O)C#N (stereo unspecified)
not listed: [19] | [20]
inactive: all other assays above

CCC(C)c1cc(C(C)(C)C)cc(-n2nc3ccccc3n2)c1O (stereo unspecified)
not listed: [5] | [13] | [14] | [16] | [17] | [19] | [20]
inactive: all other assays above
